Hit rate of the full screen: of about 4,500 compounds, about 200 (4.4%) were called active. The sample holds actives, similar compounds and a random draw of the others, so the mix is not that of the screen.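 The calls were made as follows: active = cell survival measured by absorbance rises more than 2.5-fold over infected cells without compound; inactive = the rest.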

The nature of this assay: survival after telomere uncapping, modulators, primary screen, cell-based (AID 1259312).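 Also: virus expresses mutant telomerase RNA that uncaps telomeres and kills cells; compound added 2 days after infection so exposure lasts 3 days.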 As to conditions: HCT116 + Ad-hTR-mut, MTT, 5 d; at 10 µM, stronger effect = higher value.
Regarding `Cc1cc(C)c(O)c(C(CC(C)C)c2cc(C)cc(C)c2O)c1`, the fold change is -4.02 (inactive). With `CN1C(=O)c2ccc([N+](=O)[O-])cc2C1=O`, the fold change was 1.34 (inactive).

As for `NC(Cc1cc(F)ccc1F)C(=O)O` (centres undefined), the fold change is -3.72 (inactive). The same measure for `Clc1ccc(CSc2nnc(-c3ccccc3Cl)o2)c(Cl)c1`: 3.91 (active); for `S=C(c1ccco1)N1CCOCC1`: 1.24 (inactive); for `CCc1ccc(C(C2C(=O)CC(C)(C)CC2=O)C2C(=O)CC(C)(C)CC2=O)s1`: -2.62 (inactive). The same measure for `COC(=O)NNC(=O)CCCOc1ccc(Cl)cc1Cl`: 1.34 (inactive). The same measure for `C=CC[C@H]1CC=C[C@H](CC=C)N1C(C)=O`: -1.11 (inactive); for `O=C1CCCN1c1ccc([N+](=O)[O-])cc1`: 4.37 (active).

As for `O=c1[nH]n2cc(-c3n[nH]c(-c4cnc5c(Br)c(=O)[nH]n5c4)c3[N+](=O)[O-])cnc2c1Br`, the fold change is 3.53 (active). As for `O=C1NC(=S)N/C1=C\c1ccc(Cl)cc1Cl`, the fold change is 5.07 (active). The same measure for `OC[C@H]1O[C@@H](OC[C@H]2O[C@@H](O)[C@H](O)[C@@H](O)[C@@H]2O)[C@H](O)[C@@H](O)[C@@H]1O`: -1.38 (inactive); for `CC1(C)[C@H]2CCC1(CS(=O)(=O)N(C1CCCCC1)C1CCCCC1)C(O)C2` (some centres undefined): -1.17 (inactive). As to `Cn1c(SCc2nc3ccc([N+](=O)[O-])cc3[nH]2)nc2ccccc21`, the fold change is -1.29 (inactive).

In the case of `Clc1ccc(-c2nc3sc(-c4ccc(Cl)cc4Cl)nc3s2)c(Cl)c1`, the fold change is -2.46 (inactive). The same measure for `CC(C)=NNc1nccc2ccccc12`: -1.17 (inactive); for `CNc1oc(/C=C/c2ccccc2)nc1S(=O)(=O)c1ccc(Cl)cc1`: -1.12 (inactive). The same measure for `Cc1ccn(-c2ccc([N+](=O)[O-])cc2)n1`: -1.59 (inactive); for `Cc1[nH]nc2c1C(c1ccncc1)C(C#N)=C(N)O2` (centres undefined): 2.49 (inactive). The same measure for `Cc1ccc(-c2nnnn2C(C#N)=P(c2ccccc2)(c2ccccc2)c2ccccc2)cc1`: 2.78 (active); for `Nc1nc(SCCCOc2ccccc2)n[nH]1`: 1.24 (inactive).

With `N#CC(C#N)C(c1ccsc1)c1c(-c2ccccc2)[nH][nH]c1=O` (centres undefined), the fold change was 3.37 (active).

For the compound `CCCOc1ccc(N/C(N)=N/c2nc(C)cc(C)n2)cc1`, the fold change was -3.48 (inactive).

For the compound `COc1cc(OC)cc(C2SC(N)=C(C#N)C(N)=C2C#N)c1` (centres undefined), the fold change is -1.62 (inactive).

In the case of `OC(c1ccccc1)c1nc2ccccc2[nH]1` (centres undefined), the fold change was -1.08 (inactive). On to `Nc1nnc(SCC(=O)N2CCCC2)s1`, for which the fold change is 1.32 (inactive).

Regarding `O=S(=O)(c1ccc(Oc2ccc(Br)cc2)cc1)N1CCOCC1`, the fold change was -1.23 (inactive). The same measure for `O=c1ccc(=O)n2n1Cc1ccccc1C2`: 3.52 (active); for `CCOC1(C)OC2CCC(CC)OC2O1` (centres undefined): 1.54 (inactive).

With `O=C(CC(c1ccc(Cl)c(Cl)c1)C1CCCCCC1=O)c1ccc(Cl)cc1` (centres undefined), the fold change is -1.72 (inactive). The same measure for `CCCCc1ccc(C2C(C#N)=C(N)OC3=C2C(=O)CC(C)(C)C3)s1` (centres undefined): 2.3 (inactive); for `O=C(Nc1ccccc1)Nc1ccc2c(c1)OCCO2`: -1.3 (inactive); for `O=C(CCn1cnnn1)Nc1nc2cc(OC(F)(F)F)ccc2s1`: 1.2 (inactive).

Regarding `S=c1n(CN2CCOCC2)nnn1C1CCCCC1`, the fold change is 1.01 (inactive).

(Values after PubChem BioAssay AID1259312 (Keith Lab, Institute of Cancer Science, University of …, 2017).)
